Here are results for 55 compounds from PubChem BioAssay AID2073 (Sanford-Burnham Center for Chemical Genomics, 2009).

The campaign covered roughly 290,000 compounds. About 570 (0.2%) were called active. Another 1% or so got no clear call; they are omitted. Cut-off read from the data, not from the text of the source: active = inhibition mostly above about 51% (no sharp cut-off); inconclusive = no clear call, values can overlap the other calls; inactive = mostly below about 53%. What follows is part of a selection rich in actives, with near analogues and random picks from the rest.

The assay addresses Voltage-dependent N-type calcium channel subunit alpha-1B (Homo sapiens) (UniProt Q00975). Kind of assay: inhibitors of Mint1-CaV2.2 protein interaction, biochemical, HTRF (AID 2073). To be noted: at 20 µM, stronger effect = higher value.
Where [1] appears, read: measured here: average of repeat tests.

Voltage-dependent N-type calcium channel subunit alpha-1B (Homo sapiens), sequence (Q00975 whole entry, looked up): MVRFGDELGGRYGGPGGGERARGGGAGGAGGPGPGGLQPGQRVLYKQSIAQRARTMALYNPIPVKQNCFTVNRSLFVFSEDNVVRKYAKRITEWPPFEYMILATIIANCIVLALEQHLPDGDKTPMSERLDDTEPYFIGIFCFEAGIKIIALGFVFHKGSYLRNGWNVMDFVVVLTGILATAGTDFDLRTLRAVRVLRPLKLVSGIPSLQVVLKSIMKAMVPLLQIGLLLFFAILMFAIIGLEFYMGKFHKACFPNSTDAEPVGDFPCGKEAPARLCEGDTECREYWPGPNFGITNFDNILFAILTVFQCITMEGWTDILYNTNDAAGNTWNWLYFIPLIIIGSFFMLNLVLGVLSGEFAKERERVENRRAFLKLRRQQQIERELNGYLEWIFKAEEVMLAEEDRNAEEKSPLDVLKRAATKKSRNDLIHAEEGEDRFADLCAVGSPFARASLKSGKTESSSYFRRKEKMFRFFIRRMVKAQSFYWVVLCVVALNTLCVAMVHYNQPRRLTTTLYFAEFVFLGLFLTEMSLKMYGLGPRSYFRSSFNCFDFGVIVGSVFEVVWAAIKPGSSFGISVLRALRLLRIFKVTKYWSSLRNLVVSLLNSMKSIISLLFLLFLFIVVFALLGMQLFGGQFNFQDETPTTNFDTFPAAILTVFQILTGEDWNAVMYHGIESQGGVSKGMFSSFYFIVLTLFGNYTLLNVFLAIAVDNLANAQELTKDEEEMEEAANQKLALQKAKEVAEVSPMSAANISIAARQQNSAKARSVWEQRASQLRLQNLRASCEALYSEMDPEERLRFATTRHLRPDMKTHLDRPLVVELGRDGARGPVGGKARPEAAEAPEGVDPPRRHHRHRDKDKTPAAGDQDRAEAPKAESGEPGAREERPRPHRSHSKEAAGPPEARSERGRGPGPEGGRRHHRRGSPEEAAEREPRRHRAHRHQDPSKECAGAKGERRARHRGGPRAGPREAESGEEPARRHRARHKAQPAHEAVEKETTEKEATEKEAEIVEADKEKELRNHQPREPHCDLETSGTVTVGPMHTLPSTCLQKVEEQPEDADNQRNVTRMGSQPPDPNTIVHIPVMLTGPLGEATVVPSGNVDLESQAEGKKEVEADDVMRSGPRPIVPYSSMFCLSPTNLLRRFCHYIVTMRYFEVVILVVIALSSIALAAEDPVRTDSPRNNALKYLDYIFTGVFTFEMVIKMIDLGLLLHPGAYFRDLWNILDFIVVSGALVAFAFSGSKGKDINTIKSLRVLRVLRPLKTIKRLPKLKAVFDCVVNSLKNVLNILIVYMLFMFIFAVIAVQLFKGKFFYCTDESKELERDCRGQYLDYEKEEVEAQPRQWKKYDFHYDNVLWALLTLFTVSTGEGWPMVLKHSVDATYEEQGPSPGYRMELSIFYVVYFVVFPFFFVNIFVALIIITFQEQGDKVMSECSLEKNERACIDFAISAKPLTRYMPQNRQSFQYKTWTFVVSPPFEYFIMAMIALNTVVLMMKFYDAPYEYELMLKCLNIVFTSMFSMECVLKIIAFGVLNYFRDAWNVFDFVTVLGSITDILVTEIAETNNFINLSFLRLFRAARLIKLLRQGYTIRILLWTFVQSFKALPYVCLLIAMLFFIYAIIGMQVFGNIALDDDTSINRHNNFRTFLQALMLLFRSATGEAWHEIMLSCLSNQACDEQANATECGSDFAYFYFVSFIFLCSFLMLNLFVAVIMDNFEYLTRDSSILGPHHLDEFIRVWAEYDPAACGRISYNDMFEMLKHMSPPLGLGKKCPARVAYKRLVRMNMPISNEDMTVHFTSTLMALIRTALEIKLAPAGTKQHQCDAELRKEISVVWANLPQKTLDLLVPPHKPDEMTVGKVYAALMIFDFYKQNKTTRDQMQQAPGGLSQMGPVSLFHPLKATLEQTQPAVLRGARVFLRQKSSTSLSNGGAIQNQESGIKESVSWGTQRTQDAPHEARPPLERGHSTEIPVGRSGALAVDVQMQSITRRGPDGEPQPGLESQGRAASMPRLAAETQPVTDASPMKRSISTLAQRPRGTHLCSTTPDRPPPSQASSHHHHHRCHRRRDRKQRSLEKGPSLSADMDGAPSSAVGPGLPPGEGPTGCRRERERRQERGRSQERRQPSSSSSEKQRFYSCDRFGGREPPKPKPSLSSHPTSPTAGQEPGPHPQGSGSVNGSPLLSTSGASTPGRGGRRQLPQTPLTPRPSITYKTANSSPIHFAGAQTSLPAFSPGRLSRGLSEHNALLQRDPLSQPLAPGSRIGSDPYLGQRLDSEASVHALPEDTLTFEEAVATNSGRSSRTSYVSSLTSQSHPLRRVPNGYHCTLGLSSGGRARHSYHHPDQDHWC

In the case of `Cc1cc(C=C2C(=O)NC(=S)NC2=O)c(C)n1-c1ccc2c(c1)OCO2`, the inhibition was 53.2% (active).

As to `O=[As](O)(O)c1ccc(N=Nc2ccc(O)cc2)cc1`, the inhibition was 15.6% (inactive).

As for `CC(C)[C@H]1C(=O)N2CCC[C@H]2[C@]2(O)O[C@](NC(=O)[C@@H]3C=C4c5cccc6[nH]cc(c56)C[C@H]4N(C)C3)(C(C)C)C(=O)N12`, the inhibition was 69.1% (inactive). Further, the inhibition under setting [1] stood at 26.9%.

Consider `Cc1oc(-c2ccccc2)nc1CN1C(=O)CN=C(c2ccccc2)c2ccccc21`, for which the inhibition is -1.1% (inactive).

As to `COc1ccc(Cl)cc1N=Cc1c(O)n(C)c(=O)n(C)c1=O`, the inhibition was 15.7% (inactive).

On to `O=C(Cc1ccc(Br)cc1)N1CCN(Cc2ccccc2)CC1`, for which the inhibition is 9.2% (inactive).

`CN1C(=O)C(=Cc2ccc(OCCN(C)c3ccccn3)cc2)C(=O)N(C)C1=O`: the inhibition is 3.3% (inactive).

For the compound `COc1ccc(-n2c(/C=C/c3ccc(O)c(O)c3)nc3ccccc3c2=O)cc1`, the inhibition is 40.5% (inactive).

With `O=C1/C(=C\c2ccc([N+](=O)[O-])cc2)N2CCC1CC2`, the inhibition is -2.4% (inactive).

Take `COc1c(C=C2C(=O)NC(=O)NC2=O)c(CCN(C)C(=O)c2ccccc2)cc2c1OCO2`: the inhibition was 15.8% (inactive).

Regarding `COc1cc2c(c(OC)c1)C(=O)OC(C)CCCC(=O)CCCCC2` (stereo not drawn), the inhibition is 7.1% (inactive).

On to `CC(C)[C@@]1(NC(=O)[C@@H]2C=C3c4cccc5[nH]cc(c45)C[C@H]3N(C)C2)O[C@@]2(O)[C@@H]3CCCN3C(=O)[C@H](Cc3ccccc3)N2C1=O`, for which the inhibition is 66.3% (active).

With `Cc1ccc(NC(=O)c2cn(CCC#N)nc2-c2ccc3c(c2)OCCO3)c([N+](=O)[O-])c1`, the inhibition is -4.2% (inactive).

Turning to `CN1CCN(C(=O)Cc2ccccc2)CC1`, the inhibition was 5.6% (inactive).

Turning to `CN(C)P1(N(C)C)=NC(C(F)(F)F)=NC(C(F)(F)F)=N1`, the inhibition is 2.9% (inactive).

On to `CC(C)n1c(=O)c(C=Nc2ccc(Cl)cc2)c(O)n(Cc2ccco2)c1=O`, for which the inhibition was 63.2% (inactive). Moreover, the inhibition under setting [1] is 17.6%.

As for `COc1cc(Br)c(CNCCc2ccc3c(c2)OCO3)cc1OC`, the inhibition was -3.9% (inactive).

With `CCN(CC)C(=O)c1ccc(NC(=O)CCCSc2ccccc2)cc1`, the inhibition is -3.4% (inactive).

Consider `CCC(=O)Nc1ccccc1`, for which the inhibition was -4.1% (inactive).

In the case of `CNC(=S)N(C)CCc1cc2c(c(OC)c1/C=C1/C(=O)NC(=O)N(C)C1=O)OCO2`, the inhibition is 6.3% (inactive).

On to `O=C1NC(=O)N(Cc2ccc(F)cc2)C(=O)/C1=C/c1cccs1`, for which the inhibition was 29.5% (inactive).

As for `COc1ccc(N=Nc2c(O)[nH]c(=S)[nH]c2=O)cc1`, the inhibition is -13.3% (inactive).

With `C[n+]1ccc(-c2ccncc2)cc1`, the inhibition is 6.3% (inactive).

For the compound `CCCCC/C=C\C/C=C\C/C=C\C/C=C\CCCC(=O)Nc1ccc(O)cc1`, the inhibition was 51% (active).

With `CSc1nc(N)c(N=Nc2ccc([As](=O)(O)O)cc2)c(=O)[nH]1`, the inhibition is 58.9% (active).

In the case of `CC(C)n1c(=O)c(C=Nc2ccc(F)cc2)c(O)n(Cc2ccco2)c1=O`, the inhibition was 14.1% (inactive).

Consider `O=C1NC(=S)N(Cc2ccco2)C(=O)/C1=C\c1cccs1`, for which the inhibition is 76.9% (active).

Consider `CCOP(=O)(OCC)/C(C#N)=C/c1ccc(Br)cc1`, for which the inhibition was 3.7% (inactive).

Turning to `Cc1cc(/C=C2\C(=O)NC(=O)N(C)C2=O)c(C)n1-c1ccc2c(c1)OCO2`, the inhibition is 0.4% (inactive).

On to `CC(C)n1c(=O)c(C=Nc2ccc(Br)cc2)c(O)n(Cc2ccco2)c1=O`, for which the inhibition was 59.1% (active).

As for `O=C(O)CCn1cc(C=C2C(=O)NC(=O)NC2=O)c(-c2cc3ccccc3oc2=O)n1`, the inhibition is 42.3% (inactive).

Regarding `CC(=O)N1CCN(Cc2ccc(Cl)nc2)CC1`, the inhibition is 5.2% (inactive).

For `NP(=O)(OCCCc1ccccc1)Oc1ccc(Cl)cc1` (stereo not drawn), the inhibition was 2.9% (inactive).

On to `O=C1NC(=O)C(CCc2ccncc2)(CCc2ccccn2)C(=O)N1c1ccc(Br)cc1` (stereo not drawn), for which the inhibition is 16.2% (inactive).

Turning to `CCc1ccc(N2C(=O)NC(=O)/C(=C/c3cccn3CCOc3ccc(C)cc3)C2=O)cc1`, the inhibition is 17.5% (inactive).

As for `C=CCN1C(=O)/C(=C/c2cccs2)C(=O)NC1=S`, the inhibition was -17.9% (inactive).

Consider `CCCCCCn1c(O)c(C=NCCN2CCOCC2)c(=O)[nH]c1=O`, for which the inhibition is -1.8% (inactive).

Regarding `O=C1C2(c3ccccc3)CN3CN(C2)CC1(c1ccccc1)C3`, the inhibition was -5.2% (inactive).

On to `Cc1cc(C=C2C(=O)NC(=O)NC2=O)c(C)n1-c1ccc2c(c1)OCO2`, for which the inhibition is 16.8% (inactive).

Consider `C=Cn1ccnc1P(=S)(c1ccc(Cl)cc1)c1nccn1C=C`, for which the inhibition was 4.2% (inactive).

Turning to `CN(C)C(=S)SSC(=S)N(C)C`, the inhibition is 78% (active).

For `Cc1c(C=C2C(=O)N(C)C(=S)N(C)C2=O)c2ccccc2n1CC(=O)NCC1CCCO1` (stereo not drawn), the inhibition was -5.7% (inactive).

In the case of `CC(C)C[C@H]1C(=O)N2CCCC2[C@]2(O)O[C@](NC(=O)[C@@H]3C=C4c5cccc6[nH]cc(c56)CC4N(C)C3)(C(C)C)C(=O)N12` (stereo partly drawn), the inhibition is 67.7% (inactive). Further, the inhibition under setting [1] was 31.4%.

For `O=C(CN1CC(c2ccccc2)CC1=O)NCc1ccc(F)cc1` (stereo not drawn), the inhibition was -3.7% (inactive).

As to `O=c1c2ccccc2nc(/C=C/c2ccc(O)c(O)c2)n1-c1ccccc1`, the inhibition was 33.3% (inactive).

Take `O=C(O)CCn1cc(C=C2C(=O)NC(=S)NC2=O)c(-c2cccc(Br)c2)n1`: the inhibition is 75.7% (active).

In the case of `O=C(O)CCn1cc(C=C2C(=O)NC(=O)NC2=O)c(-c2ccc(Br)cc2)n1`, the inhibition is 11.7% (inactive).

For the compound `O=C1CC(=O)N(c2cccc(Br)c2)C(=O)N1`, the inhibition was 3.7% (inactive).

For the compound `COc1cccc(-n2c(/C=C/c3ccc(O)c(O)c3)nc3ccccc3c2=O)c1`, the inhibition was 62.6% (active).

As for `CCc1ccc(/C=C(/C#N)C(N)=S)cc1`, the inhibition was 84.5% (active).

For `CNC(=S)N(C)CCc1cc2c(c(OC)c1C=C1C(=O)NC(=O)NC1=O)OCO2`, the inhibition was 50.6% (active).

For the compound `COc1ccc(CC[n+]2cc(/N=C(\C)[O-])on2)cc1OC`, the inhibition was 11.6% (inactive).

With `O=c1[nH]c(=S)n(-c2ccccc2Cl)c(O)c1C=NCCN1CCNCC1`, the inhibition is -0.4% (inactive).

With `CC(C)CC(NC(=O)C1CCCCC1)C(=O)N1CCC2(CC1)OCCO2` (stereo not drawn), the inhibition is -0.4% (inactive).

Regarding `N#CC(C#N)=Cc1ccc(C=C(C#N)C#N)cc1`, the inhibition is 19.1% (inactive).

What is called inhibition is the relative decrease from the control value, in per cent.
